# Measured values as given in PubChem BioAssay (NCATS).
# Where “and” joins values, the source holds several entries; their conditions need not be identical. Equal values may be shown once. Inconclusive results are not listed. A call without a number means that no potency is given here. Calls of active or inactive are those of the source. Unless noted, the call rests on the fitted dose curve; in most records, active means well fitted inhibition curve with a large enough effect; inconclusive means small, poorly fitted or top-dose-only effect; inactive means flat fitted curve, though single readings scatter. Where a SMILES comes first, the peptide text is derived from it. Bridges are numbered along the chain shown (N, C = ends). [ ]: non-standard residue; d: D form. The star is where a group is joined. ξ: configuration not given here. d(aThr) = C[C@@H](O)[C@@H](N)C(=O)O; ξThr(3R) = C[C@@H](O)C(N)C(=O)O; X3 = CC[C@@H](C)CCCCC(=O)*; dDab = NCC[C@@H](N)C(=O)O
# Tests used:
# [1] = target: Voltage-gated inwardly rectifying potassium channel KCNH2 (Homo sapiens) (UniProt Q12809); test: qHTS Assay for Small Molecule Inhibitors of the Human hERG Channel Activity (AID 588834);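 further: lower thallium flux fluorescence means stronger hERG block; nearly all actives have a fitted effect of over 50% in size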; further: potency means the concentration at half of the fitted maximal effect
# Chain of Voltage-gated inwardly rectifying potassium channel KCNH2 (Homo sapiens) (Q12809 whole entry, looked up): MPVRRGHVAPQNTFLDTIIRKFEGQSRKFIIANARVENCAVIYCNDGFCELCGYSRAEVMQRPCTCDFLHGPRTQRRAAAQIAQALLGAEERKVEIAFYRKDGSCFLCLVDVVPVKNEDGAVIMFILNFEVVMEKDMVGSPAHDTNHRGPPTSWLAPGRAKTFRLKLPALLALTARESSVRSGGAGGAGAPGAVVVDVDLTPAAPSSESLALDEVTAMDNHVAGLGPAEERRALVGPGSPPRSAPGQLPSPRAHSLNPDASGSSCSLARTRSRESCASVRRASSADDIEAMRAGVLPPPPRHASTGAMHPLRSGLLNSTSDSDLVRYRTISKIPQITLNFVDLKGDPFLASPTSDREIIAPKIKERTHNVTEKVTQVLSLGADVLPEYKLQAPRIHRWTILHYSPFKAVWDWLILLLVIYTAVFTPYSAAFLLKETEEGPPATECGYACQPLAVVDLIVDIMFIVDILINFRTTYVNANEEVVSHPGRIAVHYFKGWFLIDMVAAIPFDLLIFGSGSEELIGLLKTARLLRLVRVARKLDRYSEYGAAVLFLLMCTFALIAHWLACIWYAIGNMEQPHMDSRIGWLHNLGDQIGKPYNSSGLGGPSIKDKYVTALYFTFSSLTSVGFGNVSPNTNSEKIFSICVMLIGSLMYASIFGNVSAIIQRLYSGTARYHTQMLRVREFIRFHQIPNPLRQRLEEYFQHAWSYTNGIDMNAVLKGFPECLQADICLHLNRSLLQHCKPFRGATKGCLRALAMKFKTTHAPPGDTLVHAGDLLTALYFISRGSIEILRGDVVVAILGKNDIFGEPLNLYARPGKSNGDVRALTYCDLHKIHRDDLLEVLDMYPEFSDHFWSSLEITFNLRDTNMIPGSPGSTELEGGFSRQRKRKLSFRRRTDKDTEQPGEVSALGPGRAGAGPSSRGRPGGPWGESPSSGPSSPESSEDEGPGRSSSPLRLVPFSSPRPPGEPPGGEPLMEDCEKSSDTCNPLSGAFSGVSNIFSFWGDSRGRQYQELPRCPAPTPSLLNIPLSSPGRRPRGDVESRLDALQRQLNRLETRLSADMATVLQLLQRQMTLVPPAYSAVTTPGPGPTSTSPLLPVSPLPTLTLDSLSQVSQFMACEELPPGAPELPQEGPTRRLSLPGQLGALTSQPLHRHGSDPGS
# Method in brief: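 Concentration-response qHTS measuring drop in thallium-sensitive dye signal. U2OS cells carrying BacMam hERG; compound exposure ~10 min, then stimulation buffer and 2 min read at 1 sec intervals.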
# [2] = target: Glucocorticoid receptor (Homo sapiens) (UniProt P04150); test: qHTS assay for small molecule agonists of glucocorticoid receptor signaling (AID 588532; active means well fitted curve in the direction sought with a large enough effect in the signal ratio, with a control signal flat; the % refers to the signal ratio); conditions: HeLa MMTV-bla, beta-lactamase ratio, agonist, 18 h; stronger effect = higher value; percent of dexamethasone control, DMSO zero
# Chain of Glucocorticoid receptor (Homo sapiens) (P04150 whole entry, looked up): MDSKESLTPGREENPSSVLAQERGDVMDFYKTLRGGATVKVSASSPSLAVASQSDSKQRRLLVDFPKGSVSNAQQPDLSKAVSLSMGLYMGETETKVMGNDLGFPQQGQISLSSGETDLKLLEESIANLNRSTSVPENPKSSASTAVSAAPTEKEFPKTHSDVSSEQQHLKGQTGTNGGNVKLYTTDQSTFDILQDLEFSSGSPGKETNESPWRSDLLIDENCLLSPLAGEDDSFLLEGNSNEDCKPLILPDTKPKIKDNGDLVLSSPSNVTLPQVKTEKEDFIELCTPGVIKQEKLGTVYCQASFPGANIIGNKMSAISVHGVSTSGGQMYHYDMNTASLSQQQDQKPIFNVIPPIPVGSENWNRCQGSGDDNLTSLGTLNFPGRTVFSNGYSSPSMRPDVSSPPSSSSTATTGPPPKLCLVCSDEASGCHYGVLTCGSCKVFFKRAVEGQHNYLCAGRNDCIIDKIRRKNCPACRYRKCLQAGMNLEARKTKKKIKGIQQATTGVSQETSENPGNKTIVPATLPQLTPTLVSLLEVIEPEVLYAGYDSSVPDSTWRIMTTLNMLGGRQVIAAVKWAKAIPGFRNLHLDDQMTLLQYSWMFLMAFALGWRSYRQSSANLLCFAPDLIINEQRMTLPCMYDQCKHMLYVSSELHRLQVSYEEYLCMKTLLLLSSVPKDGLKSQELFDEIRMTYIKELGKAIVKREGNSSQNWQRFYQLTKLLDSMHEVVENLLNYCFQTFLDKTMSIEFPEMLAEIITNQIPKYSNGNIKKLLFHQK
# Method in brief: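 Quantitative HTS using CellSensor MMTV-bla HeLa cells in charcoal/dextran-treated serum; compounds tested up to 92 uM. After 18 h at 37 C, CCF4 dye reported reporter induction.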
# [3] = target: Glucocorticoid receptor (Homo sapiens) (UniProt P04150); test: qHTS assay for small molecule antagonists of glucocorticoid receptor signaling (AID 588533; active means well fitted inhibition curve with a large enough effect in the signal ratio, with a control signal flat, not every such curve was filed as active; the % refers to the signal ratio;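 further: cells stimulated with 2 nM dexamethasone as agonist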; further: potency means the concentration at half of the fitted maximal effect)
# Method in brief: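 Antagonist-mode qHTS: compound titrations added to GRE-bla HeLa cells, then dexamethasone 2 nM final; 18 h, 37 C. CCF4 FRET fluorescence normalized to dexamethasone and DMSO; IC50 from Hill fit.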
# [4] = target: Vitamin D3 receptor (Homo sapiens) (UniProt P11473); test: qHTS assay for small molecule agonists of vitamin D receptor signaling (AID 588543; calls by dose curve)
# Chain of Vitamin D3 receptor (Homo sapiens) (P11473 whole entry, looked up): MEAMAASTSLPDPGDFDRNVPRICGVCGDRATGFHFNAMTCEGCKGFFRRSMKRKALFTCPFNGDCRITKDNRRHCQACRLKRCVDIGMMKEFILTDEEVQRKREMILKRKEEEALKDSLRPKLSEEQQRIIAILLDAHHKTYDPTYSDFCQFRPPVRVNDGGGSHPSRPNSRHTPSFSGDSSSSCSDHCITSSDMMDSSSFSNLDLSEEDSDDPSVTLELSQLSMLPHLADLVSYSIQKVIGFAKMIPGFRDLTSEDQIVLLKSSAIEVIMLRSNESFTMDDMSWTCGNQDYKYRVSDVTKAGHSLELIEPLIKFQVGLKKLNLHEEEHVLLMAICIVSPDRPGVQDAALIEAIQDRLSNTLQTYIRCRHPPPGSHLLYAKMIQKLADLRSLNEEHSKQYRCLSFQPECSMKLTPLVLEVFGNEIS
# Method in brief: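 β-lactamase reporter, VDR-UAS-bla HEK293T, agonist mode. Cells plated 5 h at 37 °C, compound titration 16 h at 37 °C, CCF4 dye 2 h RT, ratio 460/530 nm. Hill fit → EC50, efficacy vs 50 nM 1α,25-(OH)2D3.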
# [5] = target: Thyroid hormone receptor beta (Homo sapiens) (UniProt P10828); test: qHTS assay for small molecule agonists of thyroid hormone receptor beta signaling (AID 588545; calls by dose curve)
# Chain of Thyroid hormone receptor beta (Homo sapiens) (P10828 whole entry, looked up): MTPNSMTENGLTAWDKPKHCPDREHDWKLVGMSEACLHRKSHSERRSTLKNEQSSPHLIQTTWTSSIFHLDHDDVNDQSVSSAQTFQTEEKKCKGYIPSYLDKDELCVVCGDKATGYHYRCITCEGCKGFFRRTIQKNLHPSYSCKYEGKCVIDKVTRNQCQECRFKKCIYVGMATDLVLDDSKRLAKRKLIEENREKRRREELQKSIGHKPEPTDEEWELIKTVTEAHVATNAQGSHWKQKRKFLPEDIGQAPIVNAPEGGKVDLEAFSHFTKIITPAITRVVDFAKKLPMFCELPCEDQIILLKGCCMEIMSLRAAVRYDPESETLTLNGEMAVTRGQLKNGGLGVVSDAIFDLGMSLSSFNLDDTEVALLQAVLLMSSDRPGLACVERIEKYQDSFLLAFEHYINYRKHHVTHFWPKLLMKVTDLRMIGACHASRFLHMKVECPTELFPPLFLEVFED
# Method in brief: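 Compounds were tested as agonists in TR-UAS-bla-GripTite HEK 293 cells. After 18 hrs at 37 C, CCF4 substrate was added and fluorescence read after 2 hrs at room temperature.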
# [6] = target: Bile acid receptor (Homo sapiens) (UniProt Q96RI1); test: qHTS assay for small molecule antagonists of farnesoid X receptor signaling (AID 588526; calls by dose curve)
# Chain of Bile acid receptor (Homo sapiens) (Q96RI1 whole entry, looked up): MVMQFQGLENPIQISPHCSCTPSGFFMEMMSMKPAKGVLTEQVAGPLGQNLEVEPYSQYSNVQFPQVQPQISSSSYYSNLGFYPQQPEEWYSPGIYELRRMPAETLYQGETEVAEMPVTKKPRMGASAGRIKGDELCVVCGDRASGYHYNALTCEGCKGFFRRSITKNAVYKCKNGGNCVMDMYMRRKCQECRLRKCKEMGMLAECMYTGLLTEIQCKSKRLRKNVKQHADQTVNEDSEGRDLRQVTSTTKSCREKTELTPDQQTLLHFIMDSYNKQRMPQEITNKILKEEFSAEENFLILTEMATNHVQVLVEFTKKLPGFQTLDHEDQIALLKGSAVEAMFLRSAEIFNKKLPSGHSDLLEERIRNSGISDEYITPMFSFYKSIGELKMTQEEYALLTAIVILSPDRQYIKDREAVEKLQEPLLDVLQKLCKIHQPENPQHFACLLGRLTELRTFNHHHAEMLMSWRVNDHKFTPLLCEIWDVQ
# Method in brief: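 Beta-lactamase reporter antagonist mode: HEK293T FXR-UAS-bla cells, titrated compound, CDCA stimulation, 16 h 37 C, CCF4 dye 2 h RT. Data normalized to CDCA 50 uM and DMSO; Hill-fit IC50.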
# [7] = target: Peroxisome proliferator-activated receptor gamma (Homo sapiens) (UniProt P37231); test: qHTS assay for small molecule agonists of peroxisome proliferator-activated receptor gamma signaling (AID 588536; active means well fitted curve in the direction sought with a large enough effect in the signal ratio, with a control signal flat, not every such curve was filed as active; the % refers to the signal ratio)
# Chain of Peroxisome proliferator-activated receptor gamma (Homo sapiens) (P37231 whole entry, looked up): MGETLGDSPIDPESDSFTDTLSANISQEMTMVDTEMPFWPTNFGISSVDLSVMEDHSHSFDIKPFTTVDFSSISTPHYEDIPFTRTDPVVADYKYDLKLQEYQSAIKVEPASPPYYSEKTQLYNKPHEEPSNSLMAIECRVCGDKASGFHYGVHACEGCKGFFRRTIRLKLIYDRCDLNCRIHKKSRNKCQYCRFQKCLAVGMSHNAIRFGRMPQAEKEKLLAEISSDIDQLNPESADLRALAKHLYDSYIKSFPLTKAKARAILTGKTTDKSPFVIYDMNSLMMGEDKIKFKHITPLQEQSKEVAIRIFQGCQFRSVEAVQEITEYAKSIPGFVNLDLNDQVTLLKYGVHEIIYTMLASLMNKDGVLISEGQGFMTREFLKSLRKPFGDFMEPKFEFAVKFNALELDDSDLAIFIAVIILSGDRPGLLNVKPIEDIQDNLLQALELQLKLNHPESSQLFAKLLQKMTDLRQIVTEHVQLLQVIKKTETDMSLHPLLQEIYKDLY
# Method in brief: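 PPAR-gamma-UAS-bla HEK293 cells in medium with 1% charcoal/dextran-treated FBS were exposed to compounds for 16 h at 37 C. Beta-lactamase activity was read with CCF4 substrate (405 nm excitation, 460/530 nm emission).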
# [8] = target: Peroxisome proliferator-activated receptor gamma (Homo sapiens) (UniProt P37231); test: qHTS assay for small molecule antagonists of peroxisome proliferator-activated receptor gamma signaling (AID 588537; active means well fitted inhibition curve with a large enough effect in the signal ratio, with a control signal flat, not every such curve was filed as active; the % refers to the signal ratio;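 further: reporter cells co-stimulated with 50 nM rosiglitazone agonist during compound treatment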)
# Method in brief: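 Inhibitors of agonist-stimulated UAS-bla reporter activity were sought in HEK293 cells; rosiglitazone (50 nM) defined full signal and DMSO baseline. Curves fitted to Hill model gave IC50 and efficacy.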
# [9] = qHTS assay for small molecule antagonists of retinoid X receptor alpha signaling (AID 588546; active means well fitted inhibition curve with a large enough effect in the signal ratio, with a control signal flat, not every such curve was filed as active; the % refers to the signal ratio;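 further: cells stimulated with 9-cis-retinoic acid as agonist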); conditions: HEK293T RXRa-UAS-bla, beta-lactamase ratio, antagonist mode; measured here: W530 green channel, cytotoxicity proxy
# Method in brief: (§1)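 Beta-lactamase reporter inhibition, read as CCF4 fluorescence ratio (ex 405, em 460/530 nm) after 2 h at RT. HEK293T UAS-bla cells, 2500/well, were stimulated with 9-cis-RA at 500 or 100 nM final alongside test compound for 18 h at 37 C.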
# [10] = target: Retinoic acid receptor RXR-alpha (Homo sapiens) (UniProt P19793); test: as above; conditions: HEK293T RXRa-UAS-bla, beta-lactamase ratio, antagonist mode
# Chain of Retinoic acid receptor RXR-alpha (Homo sapiens) (P19793 whole entry, looked up): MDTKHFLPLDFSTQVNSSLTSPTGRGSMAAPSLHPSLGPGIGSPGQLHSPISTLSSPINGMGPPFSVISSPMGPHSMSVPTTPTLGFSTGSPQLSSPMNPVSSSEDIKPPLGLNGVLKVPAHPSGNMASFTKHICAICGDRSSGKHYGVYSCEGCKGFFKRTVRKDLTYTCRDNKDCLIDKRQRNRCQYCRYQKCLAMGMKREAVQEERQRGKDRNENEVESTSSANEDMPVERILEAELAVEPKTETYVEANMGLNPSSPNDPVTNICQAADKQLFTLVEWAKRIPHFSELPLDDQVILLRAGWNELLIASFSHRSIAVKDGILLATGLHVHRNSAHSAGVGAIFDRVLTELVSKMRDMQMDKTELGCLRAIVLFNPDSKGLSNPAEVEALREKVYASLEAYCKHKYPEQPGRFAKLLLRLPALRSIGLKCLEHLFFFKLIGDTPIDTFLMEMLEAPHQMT
# Method in brief: as §1
# [11] = target: Thyroid hormone receptor beta (Homo sapiens) (UniProt P10828); test: qHTS assay for small molecule antagonists of thyroid hormone receptor beta signaling (AID 588547; active means well fitted inhibition curve with a large enough effect in the signal ratio, with a control signal flat, not every such curve was filed as active; the % refers to the signal ratio;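 further: cells stimulated with 0.4 nM T3 agonist during compound exposure; series mostly up to about 77 µM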); conditions: TR-UAS-bla HEK293, beta-lactamase ratio, antagonist mode, 18 h
# Method in brief: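 Inhibition of T3-driven (0.4nM final) beta-lactamase reporter activity was measured over 0.59 nM to 92 uM compound after 18 h at 37 C. The cells were GripTite HEK293 TR-UAS-bla in charcoal/dextran-stripped serum, with CCF4 ratio read-out and IC50 from Hill fits.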
# [12] = qHTS assay for small molecule antagonists of peroxisome proliferator-activated receptor delta signaling (AID 588535; active means well fitted inhibition curve with a large enough effect in the signal ratio, with a control signal flat, not every such curve was filed as active; the % refers to the signal ratio;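 on max response: cells co-treated with a PPAR-delta agonist as stimulator during compound exposure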); conditions: HEK293T PPARd-UAS-bla, beta-lactamase FRET ratio, 18 h; 460 nm channel
# Method in brief: (§2)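 Cell-based beta-lactamase assay in antagonist mode: 4000 HEK293T PPAR-delta-UAS-bla cells per well, 5 hr preincubation then 18 hr compound incubation at 37 C. IC50 obtained by Hill equation fitting.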
# [13] = target: Peroxisome proliferator-activated receptor delta (Homo sapiens) (UniProt Q03181); test: as above
# Chain of Peroxisome proliferator-activated receptor delta (Homo sapiens) (Q03181 whole entry, looked up): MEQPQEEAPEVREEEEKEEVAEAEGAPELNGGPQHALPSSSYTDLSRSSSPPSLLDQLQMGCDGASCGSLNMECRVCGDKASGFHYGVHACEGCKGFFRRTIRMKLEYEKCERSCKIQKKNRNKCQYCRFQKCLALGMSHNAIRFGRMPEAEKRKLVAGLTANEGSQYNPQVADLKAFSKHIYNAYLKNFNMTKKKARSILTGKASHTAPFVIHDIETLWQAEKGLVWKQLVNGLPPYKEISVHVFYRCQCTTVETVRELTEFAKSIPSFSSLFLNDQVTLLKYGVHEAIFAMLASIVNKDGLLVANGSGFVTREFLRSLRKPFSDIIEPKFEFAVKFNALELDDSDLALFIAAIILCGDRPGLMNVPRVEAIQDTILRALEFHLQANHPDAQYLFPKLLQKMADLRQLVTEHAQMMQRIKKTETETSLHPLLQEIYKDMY
# Method in brief: as §2
# [14] = qHTS assay for small molecule agonists of retinoid X receptor alpha signaling (AID 588544; calls by dose curve); conditions: HEK293T RXRa-UAS-bla, beta-lactamase reporter, 18 h; 530 nm emission
# [15] = target: Retinoic acid receptor RXR-alpha (Homo sapiens) (UniProt P19793); test: as above
# [16] = target: Vitamin D3 receptor (Homo sapiens) (UniProt P11473); test: qHTS assay for small molecule antagonists of vitamin D receptor signaling (AID 588541; calls by dose curve;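 further: receptor activated by calcitriol during compound treatment; series mostly up to about 77 µM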)
# Method in brief: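 Antagonist-mode beta-lactamase reporter assay: HEK293T VDR-UAS-bla cells were exposed to titrated compound alongside 1-alpha,25-dihydroxyvitamin D3 at 3 nM final for 16 h. Values were normalized to the 50 nM agonist control and DMSO basal, with IC50 and efficacy from Hill equation fits.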
smiles,measurement,setting,value
Cc1ncc(C[n+]2csc(CCOP(=O)(O)O)c2C)c(N)n1,Potency,[1],inactive
CCN(CC)CCOc1ccc2nc(N(C)C)sc2c1,Potency,[1],inactive
C[C@H]1O[C@@H](O[C@H]2[C@@H](O)C[C@H](O[C@H]3[C@@H](O)C[C@H](O[C@H]4CC[C@@]5(C)[C@H](CC[C@@H]6[C@@H]5C[C@@H](O)[C@]5(C)[C@@H](C7=CC(=O)OC7)CC[C@]65O)C4)O[C@@H]3C)O[C@@H]2C)C[C@H](O)[C@@H]1O,activation,[2],-7.98% (inactive)
same,Potency,[3],1 µM (active) and 562 nM (active)
same,outcome,[4],inactive
same,outcome,[5],inactive
same,Potency,[1],inactive
CC(C)CCC[C@@H](C)[C@H]1CC[C@H]2[C@@H]3CC=C4C[C@@H](O)CC[C@]4(C)[C@H]3CC[C@]12C,outcome,[6],inactive
same,activation,[2],13.5% (inactive)
same,outcome,[7],inactive
same,outcome,[8],inactive
same,outcome,[4],inactive
same,outcome,[5],inactive
same,max response,[9],11.8%
same,max response,[10],-19.4% (inactive)
same,activity change % (negative = inhibition),[11],-1.74% (inactive)
same,Potency,[1],inactive
O=C(O)c1ccc(OCCn2ccnc2)cc1,Potency,[1],inactive
C=CCOc1ccc(CC(=O)O)cc1Cl,Potency,[1],inactive
O=C(O)Cc1nn(Cc2ccc(Br)cc2F)c(=O)c2ccccc12,Potency,[1],inactive
O=C(CO)[C@@H](O)[C@H](O)[C@@H](O)C(=O)O,Potency,[1],inactive
CN(CCO)CC(O)Cn1cnc2c1c(=O)n(C)c(=O)n2C (centres undefined) (tested in a mixture with another compound),outcome,[6],inactive
same,max response,[12],15.9%
same,outcome,[13],inactive
same,outcome,[7],inactive
same,max response,[14],-8.02%
same,outcome,[15],inactive
same,outcome,[5],inactive
same,max response,[9],-4.33%
same,max response,[10],-3.95% (inactive)
same,activity change % (negative = inhibition),[11],12.1% (inactive)
same,Potency,[1],inactive
CCOC(C)OCC,activation,[2],-4.92% (inactive)
same,Potency,[3],inactive
same,outcome,[16],inactive
same,outcome,[4],inactive
same,max response,[14],-21.2%
same,outcome,[15],inactive
same,max response,[9],-5.73%
same,max response,[10],-3.17% (inactive)
same,Potency,[1],inactive
CCOC(=O)Oc1c(OC)cc(C(=O)O[C@@H]2C[C@@H]3CN4CCc5c([nH]c6cc(OC)ccc56)[C@H]4C[C@@H]3[C@H](C(=O)OC)[C@H]2OC)cc1OC,Potency,[1],2240 nM (active)
N[C@@H](Cc1cc(I)c(Oc2ccc(O)c(I)c2)c(I)c1)C(=O)O,activation,[2],-18.8% (inactive)
same,Potency,[3],inactive
same,max response,[12],53.8%
same,outcome,[13],inactive
same,outcome,[8],inactive
same,outcome,[16],inactive
same,outcome,[4],inactive
same,max response,[14],1.66%
same,outcome,[15],inactive
same,Potency,[1],inactive
CC(=O)Nc1ccc(OC(C)=O)cc1,Potency,[1],inactive
O=C(OCc1ccccc1)c1ccc(O)cc1,Potency,[3],inactive
same,outcome,[7],inactive
same,outcome,[8],inactive
same,outcome,[5],inactive
same,max response,[9],-3.09%
same,max response,[10],-35.8% (inactive)
same,activity change % (negative = inhibition),[11],27.2% (inactive)
same,Potency,[1],inactive
C[Si](C)(C)O[Si](C)(C)C,outcome,[6],inactive
same,max response,[12],8.43%
same,outcome,[13],inactive
same,outcome,[7],inactive
same,outcome,[8],inactive
same,outcome,[16],inactive
same,outcome,[4],inactive
same,max response,[14],-7.56%
same,outcome,[15],inactive
same,outcome,[5],inactive
same,max response,[9],-6.12%
same,max response,[10],-23.1% (inactive)
same,activity change % (negative = inhibition),[11],22.8% (inactive)
same,Potency,[1],inactive
CO,max response,[12],-4.23%
same,outcome,[13],inactive
same,outcome,[7],inactive
same,outcome,[16],inactive
same,outcome,[4],inactive
same,max response,[14],-9.41%
same,outcome,[15],inactive
same,outcome,[5],inactive
same,max response,[9],-6.65%
same,max response,[10],-0.242% (inactive)
same,activity change % (negative = inhibition),[11],0.348% (inactive)
same,Potency,[1],inactive
O.O.O.O.O.O.O.O=S(=O)([O-])[O-].[Co+2],outcome,[7],inactive
same,outcome,[8],inactive
same,max response,[14],2.89%
same,outcome,[15],inactive
same,outcome,[5],inactive
same,max response,[9],-11.7%
same,max response,[10],6.5% (inactive)
same,activity change % (negative = inhibition),[11],12.3% (inactive)
same,Potency,[1],inactive
FC(F)(F)C(F)(F)C(F)(F)C(F)(F)C(F)(F)F,Potency,[1],inactive
CC(C)[C@@H](N)C(=O)O,Potency,[1],inactive
CC[C@@H](C)CCCCC(=O)N[C@H](CCN)C(=O)N[C@@H](C(=O)N[C@H](CCN)C(=O)N[C@@H]1CCNC(=O)C([C@@H](C)O)NC(=O)[C@@H](CCN)NC(=O)[C@@H](CCN)NC(=O)[C@@H](CC(C)C)NC(=O)[C@@H](Cc2ccccc2)NC(=O)[C@@H](CCN)NC1=O)[C@@H](C)O (stereo partly drawn) (X3-[dDab][d(aThr)][dDab][dDab][dDab][dF][dL][dDab][dDab][ξThr(3R)]; lactam 4-C),Potency,[1],inactive
CCCCCCCCCCCCCCCCCCOCC(COP(=O)([O-])OCC[N+](C)(C)C)OC (centres undefined),Potency,[1],inactive
NC(Cc1ccccc1)C(=O)O (centres undefined),Potency,[1],inactive
CC1CC(OC(=O)C(O)c2ccccc2)CC(C)(C)C1 (centres undefined),Potency,[1],inactive
C=Cc1c(C)c2cc3nc(cc4[nH]c(cc5nc(cc1[nH]2)C(C)=C5CCC(=O)OC)c(CCC(=O)O)c4C)[C@@]1(C)C3=CC=C(C(=O)OC)[C@H]1C(=O)OC,Potency,[1],inactive
C=CC[N@@+]12CC[C@@]34c5ccccc5N5/C=C6/[C@H]7C[C@H]8[C@@]9(CC[N@@+]8(CC=C)C/C7=C/CO)c7ccccc7N(/C=C(/[C@@H](C[C@@H]31)/C(=C\CO)C2)[C@H]54)[C@@H]69,Potency,[1],inactive
